# Calls of active or inactive are those of the source. The calls were made as follows: active = hit-call score of the fitted dose curve at least 0.9, where 1 is the maximum; inactive = score below 0.9.
# Assay: ATG_CMV_CIS: Attagene CIS-FACTORIAL HepG2 Assay for human CMV (Internal Marker) (AID 2282928);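 also: endpoint acts as a background internal control marker rather than a target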
# Conditions: HepG2 CMV promoter reporter, transcription factor profiling; actives raise or lower the signal
# Procedure: ATG_CIS is a cell-based, multiplexed-readout assay that uses HepG2, a human liver cell line, with measurements taken at 24 hours after chemical dosing in a 24-well plate.ATG_CMV_CIS is one of 52 assay component(s) measured or calculated from the ATG_CIS assay. It is designed to make measurements of mRNA induction, a form of inducible reporter, as detected with fluorescence intensity signals by Reverse transcription polymerase chain reaction (RT-PCR) and Capillary electrophoresis technology.Data from the assay component ATG_CMV_CIS was analyzed into 1 assay endpoint. This assay endpoint, ATG_CMV_CIS, was analyzed with bidirectional fitting relative to DMSO as the negative control and baseline of activity. Using a type of inducible reporter, measures of mRNA for gain or loss-of-signal activity can be used to understand the background control at the transcription factor-level as they relate to the gene . Furthermore, this assay endpoint can be referred to as a secondary readout, because this assay has produced multiple assay endpoints where this one serves a background control function. To generalize the intended target to other relatable targets, this assay endpoint is annotated to the background measurement intended target family, where the subfamily is internal marker.
# Human liver HepG2 cells are transiently transfected with multiple reporter transcription units (MRTUs) in 6-well plates using FuGene 6 reagent (Roche; 3 ml FuGene/1 mg DNA). The MRTU constructs are regulated by a cis-regulating element (promoter). […] A major difference between the CIS and TRANS system is that in CIS activities of endogenous TFs are measured, whereas the TRANS assay evaluates changes in activities of exogenous, chimeric NR-Gal4 proteins. […] At the end of 24 hour incubation, total RNA was isolated using TriZol reagent (Invitrogen). The isolated RNA is then reverse-transcribed using oligo(dT) primer and Mo-MLV reverse transcriptase (Invitrogen) with DNAse I (Ambion) treatment for 30 min. The one-tenth of the produced cDNA was amplified by PCR using Taq DNA polymerase (Invitrogen) and two reporter sequence-specific primers. The PCR products were fluorescently labeled by primer extension with 6-arboxyfluorescein (6-FAM) 5'-labeled reporter sequence-specific primer (2 min at 95 C, 20 s at 68 C and 10 min at 72 C) and these products were digested with 5U of HpaI (New England Biolabs) for 2h at 37 C. The fragments were purified using Qiaquick PCR columns (Qiagen), analyzed on an ABI 3130xL genetic analyzer (Applied Biosystems) with peak positions identified by using a set of X-rhodamine (ROX)-labeled MapMarker1000 molecular weight standards (BioVentures). The raw capillary electrophoresis data was processed using Attagraph software (Attagene).
SMILES,outcome,AC50
COc1ccc(C)cc1N,inactive,–
COc1cccc2c1C(=O)c1c(O)c3c(c(O)c1C2=O)C[C@@](O)(C(=O)CO)C[C@@H]3O[C@H]1C[C@H](N)[C@H](O)[C@H](C)O1,–,1.19 µM (active)
O=C(OCCCCCOC(=O)c1ccccc1)c1ccccc1,inactive,–
FC(F)(F)C(F)(F)C(F)(F)C(F)(F)C(F)(F)C(F)(F)CCI,inactive,–
Cc1ccc(N(C)C)cc1,inactive,–
CCOc1ccc2c(c1)C(C)=CC(C)(C)N2,–,69.4 µM (active)
COC(=O)c1ccc(O)cc1,inactive,–
CCCCN(CCCC)CCCC,inactive,–
CCCCCCCCCCC,inactive,–
Cc1ccc(C)c(O)c1C,inactive,–
CCCCCCCC=O,inactive,–
CCc1c(C(=O)NN2CCCCC2)nn(-c2ccc(Cl)cc2Cl)c1-c1ccc(Br)cc1,–,6.36 µM (active)
COc1cc(-c2nc(NC(=O)c3cc4cc(C)cc(C)c4n3CC(=O)O)sc2CCC2CCCCC2)c(OC)cc1Cl,–,3.3 µM (active)
Nc1ccc2c(c1)C(=O)c1ccccc1C2=O,inactive,–
CCCCCCCCCCCCCO,–,59.4 µM (active)
Nc1ccc(S(=O)(=O)c2ccc(N)cc2)cc1,inactive,–
NCCO,inactive,–
O=C(N[C@@H](Cc1ccccc1)[C@@H](O)C(=O)N1C[C@@H](O)[C@@H](O)C1)c1cc2cc(Cl)ccc2[nH]1,inactive,–
CCCCC(CC)COC(=O)CC(C(=O)OCC(CC)CCCC)S(=O)(=O)O (stereo not given),inactive,–
c1cc(-c2ccncc2)ccn1,inactive,–

SMILES,outcome,AC50
CC(CO)OC(C)CO (stereo not given) (tested in a mixture with another compound),inactive,–
CNCc1cc(F)ccc1Oc1ccc(Cl)c(Cl)c1,inactive,–
Cc1cc(=O)[nH]c(=S)[nH]1,inactive,–
CN[C@H]1CC[C@@H](c2ccc(Cl)c(Cl)c2)c2ccc(S(N)(=O)=O)cc21,inactive,–
Oc1ccc2ccccc2c1N=Nc1ccccc1,inactive,–
CN1CCCC1=O,inactive,–
Cc1ccccc1Cl,inactive,–
CC(=O)OC/C=C(\C)CCC=C(C)C,inactive,–
CC(C)(C)c1cc(O)c(C(C)(C)C)cc1O,–,30.2 µM (active)
NC(=O)Cn1c(=O)cc(CCN2CCN(c3nccc4sccc34)CC2)c2ccc(F)cc21,–,100 µM (active)
CCCc1cc(=O)[nH]c(=S)[nH]1,inactive,–
CC1=C(/C=C/C(C)=C/C=C/C(C)=C/CO)C(C)(C)CCC1,–,193 µM (active)
CN1CCN(Cc2cc(-c3ccc4[nH]c(=O)oc4c3)co2)[C@@H](c2ccc(F)cc2)C1,inactive,–
CCCCOC(=O)CCCCCCCCC(=O)OCCCC,inactive,–
CCCCc1ccc2c(n1)[C@@H](c1ccc(OC)cc1C[C@H](C)C(=O)O)[C@H](C(=O)O)[C@H]2c1ccc2c(c1)OCO2,inactive,–
CC(=O)Oc1ccccc1C(=O)O,inactive,–
CC=Cc1ccc(O)c(OC)c1,inactive,–
CCCCCCC(=O)OCC,inactive,–
Cc1oc(-c2ccccc2)nc1CCOc1cccc2c1ccn2CCC(=O)O,–,19.8 µM (active)
O=c1[nH]cc(F)c(=O)[nH]1,–,8.27 µM (active)

# — PubChem BioAssay (EPA / NIEHS)
